# Reference: PubChem BioAssay (NCI)
# About 79,000 compounds went through this panel and 15% of them were active in at least one assay; those are over-represented in the sample as a whole. A number with no mark means an inactive call. The source made the active and inactive calls. Rule as the data show it: active = growth inhibition above about 70%; inactive = the rest.
# Test: NCI Yeast Anticancer Drug Screen. Data for the rad50 strain (AID 155);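 also: 0% = growth of vehicle-only cultures of the same strain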
# Details: S. cerevisiae rad50 strain growth inhibition; at 50.0 µM; hits give high values
# Procedure, shortened: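 Yeast carrying a defined DNA repair defect were exposed to test compounds, and growth was compared with vehicle-treated controls to give percent inhibition.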
row,SMILES,growth inhibition
1,ON1c2ccccc2-c2ccccc2C1(c1ccccc1)c1ccccc1,95.8% (active)
2,O=C(OCc1ccccc1)c1ccccc1O,39.1%
3,C=CCCCCCCCCC(=O)OC,-11.8%
4,CC(=O)c1c(C)cc(C)nc1C,14.8%
5,Cc1cccc(CCSCCc2cccc(C)[n+]2[O-])[n+]1[O-],19.8%
6,CCCNc1nc(N)[nH]c(=O)c1NC=O,2.45%
7,C(=C\c1cc(-c2cc(/C=C/c3ccccc3)[nH]n2)n[nH]1)/c1ccccc1,6.15%
8,C=CCCCCCCCCC(=O)Nc1cc2c3c(c1)CCCN3CCC2,6.95%
9,O=C1C=Cc2ccccc2/C1=C/c1nc(-c2ccc(Cl)cc2)oc1O,-3.2%
10,COn1c(-c2ccccc2)nc2c1C(=O)N(C)CN2C,-14.2%
11,CCCCCCCC[N+](C)([O-])CCCCCC[N+](C)([O-])CCCCCCCC (stereo not given),63.6%
12,O=C(NI1OC(=O)c2ccccc21)c1ccc(Cl)cc1,-9%
13,COc1ccc(N=Cc2ccc([N+](=O)[O-])cc2)cc1,27.9%
14,Cc1c(Cl)cccc1NC(=O)OC/C=C/c1ccccc1,3.2%
15,COc1ccc(/C=C2\CCN=C2c2ccccc2)cc1OC,-1.65%
16,Cc1[nH]c2ccccc2c1-c1cc(-c2cc(-c3c(C)[nH]c4ccccc34)nc(N)n2)nc(N)n1,-12.9%
17,CN(C)C=N[C@@H](C(=O)O)c1ccccc1,-8.85%
18,CCCCN=C(C)CC(=O)CC(=O)c1ccccc1,30.3%
19,COc1ccc2c(c1OC)C(=O)OC2(O)C1=NCCc2cc3c(cc21)OCO3 (stereo not given),19%
20,Cc1ccc(NC(=O)CCSC(=O)Nc2ccc(C)cc2)cc1,-1.2%

row,SMILES,growth inhibition
1,Clc1ccc(-c2ccncc2)cc1,17.1%
2,COc1ccc(/C=C2\N=C(c3ccc(N)cc3)OC2=O)cc1OC,10.1%
3,COc1ccc(/C=N/NC(=O)O)cc1,4.55%
4,Oc1cccc2nc3cc(CN4CCOCC4)c(CN4CCOCC4)cc3nc12,8.35%
5,CCC(=O)NCCc1ccccc1,-16.2%
6,N=C(CNC(=O)OCc1ccccc1)N1CCCC1C(=O)O (stereo not given),13.6%
7,Clc1ccc(SCSc2ccc(Cl)cc2)cc1,16.8%
8,COc1ccc(C(=O)Nc2ccccc2C#N)cc1,-0.15%
9,O=C(NN1C(=O)C(Cl)C1c1ccccc1Cl)c1ccccc1O (stereo not given),-48.1%
10,Cc1ccc(C)c(N2C(=O)C(=O)C(c3nc4ccccc4o3)/C(=N/N)C2=O)c1 (stereo not given),-18.8%
11,C#Cc1cccc(N=Cc2cc(Cl)cc(C)c2O)c1,16.1%
12,CC1=CCC(=O)[C@]2(C)C(CC(=O)O)[C@]3(C)C4=C(C)C(c5ccoc5)C[C@@H]4O[C@@H]3[C@H](O)[C@@H]12 (stereo not given in full),26.5%
13,Cc1[nH]c2c(O)ccc(O)c2c1C,-1.05%
14,CCOC(=O)/C(=C\c1c(C)[nH]c2ccccc12)P(=O)(OCC)OCC,-15.2%
15,COC(=O)C1(Br)c2ccccc2-c2ccccc21,-3.15%
16,Cc1ccc(S(=O)(=O)OC(c2ccccc2)c2ccccc2)cc1,-7.05%
17,O=C1OC(c2ccccc2)=N/C1=C/c1c(-c2ccccc2)c(-c2ccccc2)c2n1CCC2,21.9%
18,O=NN(C(=O)NCCCl)c1[nH]c(=O)ncc1Br,-8.6%
19,O=C(OCc1ccccc1CN1CCCC1)c1ccc([N+](=O)[O-])cc1Cl,-13%
20,CCO/C=C1/N=C(Cc2ccccc2)OC1=O,18.4%
